This note sets out measurements from PubChem BioAssay (NCI).

Among the test systems are HCT-15 colon; HT29 colon; SNB-75 CNS; SNB-19 CNS; U251 CNS; PC-3 prostate; SK-MEL-5 melanoma; UACC-62 melanoma; LOX IMVI melanoma; SK-MEL-28 melanoma.
Holding throughout (experiment): NCI-60 one-dose screen, 48 h (100 = growth as untreated, 0 = no growth, -100 = all killed)
What all share (details): 10 µM unless noted

Each structure is given as a SMILES string. Compounds without any hit were thinned out: in the full panel of roughly 83,000, 20% have a hit.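 Testing used 96-well plates and a 48-hour single-concentration exposure. Example: -40 means 40% of the starting cells died.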 Values without a mark were called inactive. Activity calls are given as the source filed them. Rule for the calls: active = growth percent below 10; inactive = the rest.

As for `C=C1C(=O)O[C@H]2[C@H]1CC/C(COC(=O)c1cn(C)c3ccccc13)=C\CC[C@@]1(C)O[C@@H]21`, the growth in the assay on HCT-15 colon was -44.9% (active); with HT29 colon, -77.2% (active); in the assay on SNB-75 CNS, 59%; in the assay on SNB-19 CNS it was 25.6%; in the assay on U251 CNS, 11.7%; in the assay on PC-3 prostate it was -55.1% (active). The growth in the assay with SK-MEL-5 melanoma was 4.24% (active); in the assay with UACC-62 melanoma, -51.1% (active); with LOX IMVI melanoma, -86.5% (active); with SK-MEL-28 melanoma, -22% (active).
For the compound `Cn1nc(C(F)(F)F)c(-c2cc(C(F)(F)F)cc(C(F)(F)F)c2)c1-c1ccc(OCc2ccc(Cl)cc2)cc1O`, the growth in the assay on HCT-15 colon is 7.5% (active); in the assay with HT29 colon, 3.77% (active); in the assay on SNB-75 CNS, 4.92% (active); in the assay with SNB-19 CNS, 22.6%; in the assay on U251 CNS, 6.17% (active); in the assay on PC-3 prostate, 10.7%. For the same compound, the growth was -36.6% (active) with SK-MEL-5 melanoma, 3.02% (active) with UACC-62 melanoma, 6.23% (active) in the assay on LOX IMVI melanoma and 28% in the assay with SK-MEL-28 melanoma.
Regarding `CC(=O)OC[C@]12CC[C@@H](c3cn(Cc4ccc(Cn5cc([C@@H]6CC[C@]7(COC(C)=O)CC[C@]8(C)[C@H](CC[C@@H]9[C@@]%10(C)CC[C@H](OC(C)=O)C(C)(C)[C@@H]%10CC[C@]98C)[C@@H]67)nn5)cc4)nn3)[C@@H]1[C@H]1CC[C@@H]3[C@@]4(C)CC[C@H](OC(C)=O)C(C)(C)[C@@H]4CC[C@@]3(C)[C@]1(C)CC2`, the growth with HCT-15 colon was 102%; with HT29 colon it was 97.2%; in the assay with SNB-75 CNS, 105%; in the assay on SNB-19 CNS it was 96.7%; in the assay on U251 CNS, 103%; with PC-3 prostate, 104%. Moreover, the growth in the assay with SK-MEL-5 melanoma is 105%; in the assay with UACC-62 melanoma, 95.8%; in the assay on LOX IMVI melanoma, 97.3%; in the assay on SK-MEL-28 melanoma, 99.8%.
Regarding `CCc1c(C(=O)N[C@@H](C(=O)OCc2ccccc2)C(C)O)[nH]c2ccc(Cl)cc12` (stereo not given in full), the growth is 79.3% in the assay on HCT-15 colon; 72.8% with HT29 colon; 19.9% in the assay with SNB-75 CNS; 83.6% in the assay with SNB-19 CNS; 36.3% with U251 CNS; 82.1% with PC-3 prostate. Moreover, the growth was 84.1% with SK-MEL-5 melanoma, 91.4% in the assay on UACC-62 melanoma, 81.1% in the assay with LOX IMVI melanoma and 100% with SK-MEL-28 melanoma.
`COc1ccc(N(C)c2nc(Cl)nc3ccn(C)c23)cc1`: the growth in the assay with HCT-15 colon was 12.6%; in the assay on HT29 colon, -2.47% (active); in the assay on SNB-75 CNS, 56.8%; in the assay with SNB-19 CNS, 25.3%; in the assay on U251 CNS, 3.67% (active); in the assay with PC-3 prostate it was 16.1%. Besides, the growth in the assay on SK-MEL-5 melanoma was -44.2% (active); with UACC-62 melanoma it was 39.1%; in the assay on LOX IMVI melanoma it was 27.6%; in the assay on SK-MEL-28 melanoma, 49.2%.
Take `COc1ccc(C(C)c2cc(OC)c(OC)c(OC)c2)cc1` (stereo not given): the growth was 18% with HCT-15 colon; 4.2% (active) in the assay on HT29 colon; 38.2% with SNB-75 CNS; 34.1% with SNB-19 CNS; 18% with U251 CNS; 24.5% with PC-3 prostate. In addition, the growth in the assay on SK-MEL-5 melanoma is -31.5% (active); in the assay with UACC-62 melanoma it was 28.1%; with LOX IMVI melanoma it was 26.1%; with SK-MEL-28 melanoma, 61.1%.
In the case of `COc1ccc(-c2nnc(N3CCN(C(=O)CN4CCN(c5ccc(OC)cc5)CC4)CC3)nc2-c2ccc(OC)cc2)cc1`, the growth is -40.9% (active) in the assay on HCT-15 colon; 4.12% (active) in the assay with HT29 colon; 65.7% in the assay on SNB-75 CNS; 96.1% with SNB-19 CNS; 4.4% (active) with U251 CNS; -96.4% (active) with PC-3 prostate. Moreover, the growth in the assay with SK-MEL-5 melanoma was -50.2% (active); in the assay on UACC-62 melanoma, -48.2% (active); in the assay on LOX IMVI melanoma it was -63.3% (active); in the assay with SK-MEL-28 melanoma, -84.1% (active).
For `NS(=O)(=O)c1ccc(N2Cc3cc(Cl)ccc3OC3=C2C(=O)N(CC2CCCCC2)C3=O)cc1`, the growth in the assay on HCT-15 colon was -79.2% (active); in the assay on HT29 colon, -67.4% (active); in the assay on SNB-75 CNS, -98.4% (active); with SNB-19 CNS it was -6.19% (active); in the assay on U251 CNS, -91.3% (active); in the assay with PC-3 prostate, -61.9% (active). Besides, the growth in the assay on SK-MEL-5 melanoma was -94.4% (active); in the assay with UACC-62 melanoma, -76.1% (active); with LOX IMVI melanoma, -86.2% (active); in the assay on SK-MEL-28 melanoma, -93.1% (active).
As for `Nc1ccccc1NS(=O)(=O)c1ccc(Cl)cc1`, the growth in the assay on HCT-15 colon was 102%; in the assay on HT29 colon it was 91.7%; in the assay on SNB-75 CNS, 81.8%; with SNB-19 CNS, 96.6%; in the assay with U251 CNS, 101%; in the assay on PC-3 prostate, 91.5%. In addition, the growth was 94.4% in the assay with SK-MEL-5 melanoma, 91.4% in the assay on UACC-62 melanoma, 92.1% with LOX IMVI melanoma and 96.8% in the assay on SK-MEL-28 melanoma.
Take `Cc1ccc(C2=N[C@H]3CCC[C@@H]3N(c3ccccc3)C(C(Cl)Cl)=N2)cc1`: the growth in the assay on HCT-15 colon was 99%; in the assay on HT29 colon it was 89.7%; in the assay on SNB-75 CNS it was 77%; in the assay with SNB-19 CNS it was 113%; in the assay with U251 CNS, 112%; with PC-3 prostate it was 101%. Moreover, the growth in the assay with SK-MEL-5 melanoma was 104%; with UACC-62 melanoma it was 105%; in the assay on LOX IMVI melanoma, 87.9%; in the assay on SK-MEL-28 melanoma, 101%.
With `O=C(Nc1cc(Br)ccn1)c1cc2cc(Nc3nc(-c4ccccc4)nc4ccccc34)ccc2oc1=O`, the growth was 107% in the assay on HCT-15 colon; 104% with HT29 colon; 92.3% with SNB-75 CNS; 107% in the assay on SNB-19 CNS; 107% in the assay with U251 CNS; 93.6% in the assay on PC-3 prostate. In addition, the growth is 101% in the assay with SK-MEL-5 melanoma, 103% with UACC-62 melanoma, 83.8% with LOX IMVI melanoma and 114% in the assay on SK-MEL-28 melanoma.
As to `Nc1c(C(=O)Nc2ccccn2)sc2nc3c(cc12)CCCCCC3`, the growth with HCT-15 colon is 20.2%; in the assay on HT29 colon, 3.49% (active); with SNB-75 CNS it was -1.5% (active); with SNB-19 CNS, 22.3%; in the assay on U251 CNS, 16%; with PC-3 prostate, 20.9%. Also, the growth is 9.47% (active) in the assay on SK-MEL-5 melanoma, 24.8% in the assay with UACC-62 melanoma, 36.2% in the assay on LOX IMVI melanoma and 51.2% in the assay with SK-MEL-28 melanoma.
For the compound `CNS(=O)(=O)c1cccc(-c2ccc3c4c(n(C)c(=O)c3c2)-c2ccccc2C4=O)c1`, the growth is 30.5% in the assay on HCT-15 colon; 45.8% with HT29 colon; 65.9% in the assay with SNB-75 CNS; 31.3% in the assay with SNB-19 CNS; 23.2% in the assay on U251 CNS; 73.4% in the assay on PC-3 prostate. Besides, the growth with SK-MEL-5 melanoma is 48.3%; with UACC-62 melanoma, 56.3%; in the assay with LOX IMVI melanoma it was 35.1%; in the assay with SK-MEL-28 melanoma, 93%.
